We go through 32 compounds from PubChem BioAssay (EPA / NIEHS).

Activity calls are given as the source filed them. The calls were made as follows: active = hit-call score of the fitted dose curve at least 0.9, where 1 is the maximum; inactive = score below 0.9.

Read-out in one assay: CD40, CD40 (gene 958)
The assay is described as follows: BSK_SAg_CD40: BioMAP Diversity Plus: SAg Assay for CD40 Biomarker Activity (AID 2283088). To be noted: primary human HUVEC with PBMC; actives raise or lower the signal. An outline of the steps: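 Endpoint derived by fitting increases or decreases versus DMSO controls. CD40 is detected by fluorescence ELISA in a human vascular co-culture of endothelium and PBMC at 24 h.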
Turning to `Cc1ccc2nc3sc(=O)sc3nc2c1`, the AC50 is 6.41 µM (active).

With `Nc1c(Oc2ccccc2)cc(O)c2c1C(=O)c1ccccc1C2=O`, the AC50 was 7.45 µM (active).

As to `Cc1cc(C)cc(C)c1`, the result was inactive.

For the compound `CCN(CC)C(=O)C(Cl)=C(C)OP(=O)(OC)OC`, the result was inactive.

Take `Oc1cccc(-c2ccccc2)c1`: the AC50 was 30.8 µM (active).

With `[Cl][Sn]([c]1ccccc1)([c]1ccccc1)[c]1ccccc1`, the AC50 was 0.146 µM (active).

With `OCCCCO`, the result was inactive.

As for `OCCN(CCO)CCO`, the outcome was inactive.

`CCOC(=O)C(SP(=S)(OC)OC)c1ccccc1` (centres undefined): the result was inactive.

With `OC(Cc1ccccc1Cl)(Cn1cncn1)C1(Cl)CC1` (centres undefined), the outcome was inactive.

Take `CCC(C)(C#N)N=NC(C)(C#N)CC` (centres undefined): the outcome was inactive.

Take `C[C@]12CC[C@@H](O)C[C@@H]1CC[C@@H]1[C@@H]2CC[C@]2(C)C(=O)CC[C@@H]12`: the outcome was inactive.

Take `Cc1ccccc1OP(=O)(Oc1ccccc1)Oc1ccccc1`: the AC50 was 28.3 µM (active).

As for `Oc1cc(Cl)c(Cl)cc1Cl`, the AC50 is 24.8 µM (active).

For `O=C(O)COc1cc(Cl)c(Cl)cc1Cl`, the result was inactive.

`Cc1cc(Cl)ccc1OC(C)C(=O)O` (centres undefined): the outcome was inactive.

Take `O=C(CCl)NCO`: the outcome was inactive.

Turning to `Clc1cccc(Cl)c1Cl`, the result was inactive.

On to `Cc1c([N+](=O)[O-])c(C)c([N+](=O)[O-])c(C(C)(C)C)c1[N+](=O)[O-]`, for which the result was inactive.

For the compound `CC(C)(C)c1cc([N+](=O)[O-])cc(C(C)(C)C)c1O`, the AC50 was 0.474 µM (active).

Take `O=C1C=CC(=O)c2ccccc21`: the AC50 is 2.17 µM (active).

As to `Clc1cccc(Cl)c1`, the outcome was inactive.

On to `O=C(N[C@H]1CN2CCC1CC2)c1ccc2c(c1)OCCO2`, for which the result was inactive.

As to `COCC(=O)N(c1c(C)cccc1C)[C@H](C)C(=O)OC`, the outcome was inactive.

As to `NC(=O)CCl`, the result was inactive.

In the case of `Oc1ccc(Cc2ccc(O)cc2)cc1`, the outcome was inactive.

Turning to `CCOP(=O)(OCC)OC(=CCl)c1ccc(Cl)cc1Cl`, the AC50 is 20 µM (active).

In the case of `CCCCN(CCCC)C(=S)[S-].CCCCN(CCCC)C(=S)[S-].[Ni+2]`, the outcome was inactive.

On to `O=C(Cc1ccccc1)OCCc1ccccc1`, for which the outcome was inactive.

For `O=[N+]([O-])c1ccc(Nc2ccccc2)cc1`, the result was inactive.

Take `COc1ccccc1N`: the outcome was inactive.

Consider `N#Cc1cccnc1`, for which the result was inactive.

Read-out in another assay: CD69, CD69 (gene 969)
In words: BSK_SAg_CD69: BioMAP Diversity Plus: SAg Assay for CD69 Biomarker Activity (AID 2283089).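 As to AC50: cell surface CD69 protein quantified by ELISA with fluorescence detection.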 The settings on record: primary human HUVEC with PBMC; actives raise or lower the signal. An outline of the steps:
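ELISA, fluorescence read-out: CD69 on human umbilical vein endothelial cell + PBMC co-culture, 24 h post-dosing. Gain or loss of signal fitted bidirectionally against DMSO baseline.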
Consider `Cc1ccc2nc3sc(=O)sc3nc2c1`, for which the result was inactive.

In the case of `Nc1c(Oc2ccccc2)cc(O)c2c1C(=O)c1ccccc1C2=O`, the result was inactive.

As to `Cc1cc(C)cc(C)c1`, the outcome was inactive.

As to `CCN(CC)C(=O)C(Cl)=C(C)OP(=O)(OC)OC`, the outcome was inactive.

Take `Oc1cccc(-c2ccccc2)c1`: the result was inactive.

As to `[Cl][Sn]([c]1ccccc1)([c]1ccccc1)[c]1ccccc1`, the AC50 is 0.176 µM (active).

With `OCCCCO`, the outcome was inactive.

As for `OCCN(CCO)CCO`, the outcome was inactive.

On to `CCOC(=O)C(SP(=S)(OC)OC)c1ccccc1` (centres undefined), for which the concentration at half-maximal activity (AC50) was 20 µM (active).

With `OC(Cc1ccccc1Cl)(Cn1cncn1)C1(Cl)CC1` (centres undefined), the result was inactive.

Consider `CCC(C)(C#N)N=NC(C)(C#N)CC` (centres undefined), for which the result was inactive.

As to `C[C@]12CC[C@@H](O)C[C@@H]1CC[C@@H]1[C@@H]2CC[C@]2(C)C(=O)CC[C@@H]12`, the result was inactive.

Turning to `Cc1ccccc1OP(=O)(Oc1ccccc1)Oc1ccccc1`, the AC50 is 28.1 µM (active).

With `Oc1cc(Cl)c(Cl)cc1Cl`, the AC50 is 20 µM (active).

As to `O=C(O)COc1cc(Cl)c(Cl)cc1Cl`, the outcome was inactive.

Regarding `Cc1cc(Cl)ccc1OC(C)C(=O)O` (centres undefined), the result was inactive.

Take `O=C(CCl)NCO`: the result was inactive.

Regarding `Clc1cccc(Cl)c1Cl`, the outcome was inactive.

For the compound `Cc1c([N+](=O)[O-])c(C)c([N+](=O)[O-])c(C(C)(C)C)c1[N+](=O)[O-]`, the outcome was inactive.

`CC(C)(C)c1cc([N+](=O)[O-])cc(C(C)(C)C)c1O`: the AC50 was 0.322 µM (active).

Regarding `O=C1C=CC(=O)c2ccccc21`, the AC50 is 0.836 µM (active).

For `Clc1cccc(Cl)c1`, the outcome was inactive.

In the case of `O=C(N[C@H]1CN2CCC1CC2)c1ccc2c(c1)OCCO2`, the outcome was inactive.

As to `COCC(=O)N(c1c(C)cccc1C)[C@H](C)C(=O)OC`, the result was inactive.

Regarding `NC(=O)CCl`, the outcome was inactive.

With `Oc1ccc(Cc2ccc(O)cc2)cc1`, the outcome was inactive.

Consider `CCOP(=O)(OCC)OC(=CCl)c1ccc(Cl)cc1Cl`, for which the AC50 is 20 µM (active).

For the compound `CCCCN(CCCC)C(=S)[S-].CCCCN(CCCC)C(=S)[S-].[Ni+2]`, the result was inactive.

Turning to `O=C(Cc1ccccc1)OCCc1ccccc1`, the outcome was inactive.

With `O=[N+]([O-])c1ccc(Nc2ccccc2)cc1`, the result was inactive.

For `COc1ccccc1N`, the result was inactive.

As to `N#Cc1cccnc1`, the outcome was inactive.

What is called AC50 is the concentration at which the activity in the assay is half-maximal.
